A selection: hits, their analogues and other compounds. The true share with any hit is near 3.2%.
RE007 growth inh: qHTS Assay for Inhibitors of the HIV-1 protein Vpr. AID 651644, 2012. 360,000 compounds, 0.21% hits. Potency, µM (doses to about 92.2 µM), inactives show at the top dose activity change, negative = less growth, hits mostly inhibitors. S. pombe RE007 Vpr strain, BacTiter-Glo ATP luminescence, 24 h; active = well fitted falling curve with a large enough effect; inconclusive = small, poorly fitted or top-dose-only effect; inactive = no such curve, though single readings can be large or run the other way; also: nearly all actives have a fitted effect of over 50% in size
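Fission yeast strain RE007, carrying one chromosomally integrated HIV-1 vpr copy, was seeded at OD 0.01 in PMG+AL medium with 23 nL pinned compound. After 24 h at 30 °C and 99% humidity, viability was read by BacTiter-Glo luminescence.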
AmpC inh no detg: qHTS Inhibitors of AmpC Beta-Lactamase (assay without detergent). P00811. Potency, µM (titrated, usually from 57.1 µM), for inactives: at the highest dose activity change, negative = inhibition, actives largely listed as inhibitors. AmpC nitrocefin hydrolysis, absorbance 480 nm, 0.0001% Triton. 330,000 compounds, 0.52% hits;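 also: plate controls were no compound for no effect and no enzyme for full effect; nearly all actives have a fitted effect of over 20% in size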
Target sequence (P00811 whole entry, looked up): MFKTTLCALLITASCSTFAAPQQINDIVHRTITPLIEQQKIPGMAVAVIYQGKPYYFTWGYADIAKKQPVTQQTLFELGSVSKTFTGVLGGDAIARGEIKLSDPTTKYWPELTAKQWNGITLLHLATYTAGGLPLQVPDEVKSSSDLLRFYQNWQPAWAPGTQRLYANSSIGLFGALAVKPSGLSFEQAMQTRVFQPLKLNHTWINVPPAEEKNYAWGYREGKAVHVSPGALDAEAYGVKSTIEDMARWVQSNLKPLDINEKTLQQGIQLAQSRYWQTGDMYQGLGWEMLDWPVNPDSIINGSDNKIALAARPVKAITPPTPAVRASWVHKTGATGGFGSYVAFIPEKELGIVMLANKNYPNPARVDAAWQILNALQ
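20 mM phosphate pH 7.0 + 0.01% (detergent screen) or 0.0001% Triton X-100; 5.3 nM AmpC reagent; cpd preinc 15 min RT; nitrocefin (800 uM stock) to start; A480 q20 s × 4 min; Activity was normalised to no-enzyme and no-compound control wells.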
AmpC detergent: qHTS Inhibitors of AmpC Beta-Lactamase (assay with detergent); P00811; AmpC hydrolysis of nitrocefin, absorbance 480 nm, 0.01% Triton; Potency, µM (doses to about 114 µM), for inactives: at the top dose activity change, negative = inhibition, hits mostly inhibitors; 370,000 compounds, 0.041% hits; AID 485294, 2010;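 also: 0% = no-compound wells and -100% = no-enzyme wells; nearly all actives have a fitted effect of over 25% in size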
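AmpC (5.3 nM in the dispensed reagent) in 20 mM phosphate pH 7.0 with 0.01% (detergent screen) or 0.0001% Triton X-100 was preincubated with compounds for 15 min at room temperature. Nitrocefin was then added from an 800 uM solution, and hydrolysis was followed at 480 nm.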
AMA1-RON2 inh: qHTS for Inhibitors of AMA1-RON; Towards Development of Antimalarial Drug Lead: Primary Screen; Plasmodium falciparum AMA1 (3D7) - RON2 peptide interaction; AlphaScreen AMA1-biotinylated RON2 peptide binding; Potency, µM (highest dose often 58.2 µM), without a hit: at the highest dose activity change, negative = inhibition, most hits filed as inhibitors; 360,000 compounds, 0.2% hits; AID 720542, 2013;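 also: 0% = vehicle wells and -100% = peptide control; nearly all actives have a fitted effect of over 45% in size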
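AMA1 (3D7) with his tag at 25 nM final met compounds first, then biotinylated RON2 peptide at 25 nM; detection used donor plus acceptor beads, 10 µg/mL apiece, read by AlphaScreen after 30 min at room temperature.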
Sm TGR inh: qHTS Assay for the Inhibitors of Schistosoma Mansoni Peroxiredoxins; purified TGR, DTNB reduction, TNB absorbance 405 nm; Potency, µM (top dose mostly 114 µM), for the others: at the highest dose activity change, negative = inhibition, actives largely listed as inhibitors; 360,000 compounds, 3% hits; also: nearly all actives have a fitted effect of over 60% in size
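Kinetic colorimetric format: TGR-catalysed, NADPH-driven DTNB reduction monitored via TNB absorbance. Enzyme dispensed at 20 nM; compound exposure 15 min at room temperature before reaction start.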
Numbers without * were called inactive; ? = inconclusive; / = not tested or not shown; [ ] = another dose, or the depositor's remark. Unless noted, calls follow the shape of the dose curve; as a rule, active = well fitted curve in the direction sought with a large enough effect; inconclusive = small, poorly fitted or top-dose-only effect, or another doubt; inactive = no such curve, though single readings can be large; an effect the other way counts as inactive or inconclusive. Unless noted, % is scaled to controls: 0 for no effect and ±100 for the full control effect; potency is read from the fitted curve at half-maximal effect.

SMILES | RE007 growth inh | AmpC inh no detg | AmpC detergent | AMA1-RON2 inh | Sm TGR inh
CC/C(=N\Nc1cccc2ccccc12)c1c(O)[nH]c(=O)[nH]c1=O | ? | -33.0% | ? | -12.6% | 79.4µM*
Cc1ccc2nsnc2c1S(=O)(=O)Nc1cccc2nsnc12 | -3.0% | -10.8% | 9.0% | -6.6% | 44.7µM*
CCOc1ccc(NC(=O)CSc2nc(=O)[nH]c3c2CCC3)cc1 | / | / | -2.2% | / | -1.3%
CC1C(=O)Nc2ccc(S(=O)(=O)NCc3ccc(N(C)C)cc3)cc2NC1=O (stereo unspecified) | / | / | 17.6% | / | -2.0%
COCCNC(=O)CCC1CCN(C/C=C/c2ccccc2OC)CC1 | 0.3% | 34.7% | -3.8% | -6.2% | 5.4%
COC(=O)C1=C(C)N(Cc2ccc(C)cc2)C(=O)/C1=C\c1ccc(O)c(OC)c1 | 9.8% | -32.5% | ? | ? | ?
CCOc1ccc(C(C)=O)cc1COC(=O)C(C)N=C1NS(=O)(=O)c2ccccc21 (stereo unspecified) | 1.2% | -15.4% | 4.5% | 7.7% | 20µM*
COCCCNC(=O)CSc1nc(-c2cccc(F)c2)[nH]c1-c1ccccc1 | / | / | -5.6% | / | -7.4%
Nc1nc(Sc2ccc([N+](=O)[O-])cc2[N+](=O)[O-])n[nH]1 | 4.7% | -8.2% | 7.8% | -5.1% | 31.6µM*
O=C(COC(=O)c1ccc(NS(=O)(=O)c2cccs2)cc1O)Nc1nc2ccccc2s1 | 2.2% | 1.58µM* | 1.1% | -7.4% | -9.1%
Cc1ccc(-c2ccccc2)n1-c1cccc(C(=O)O)c1 | ? | -20.8% | 3.6% | -4.1% | 20µM*
O=C(O)CCCN1C(=O)/C(=C\c2ccco2)SC1=S | -8.0% | -18.8% | 0.9% | -2.6% | ?
O=C(NC1CC(=O)N(c2ccc(F)cc2)C1)C1CC1 (stereo unspecified) | / | / | 3.0% | / | 6.8%
O=C(CSc1nnc(-c2ccncc2)n1Cc1ccco1)Nc1cccc(O)c1 | -10.9% | -2.5% | -6.8% | -18.3% | -9.5%
COc1ccc(CCNC(=O)CSc2ccc3ccccc3c2)cc1OC | 0.8% | -16.6% | 0.7% | 1.8% | -16.6%
CC(=O)N1CCC(c2nc3ccccc3n2C(C)C(=O)NCc2ccccc2)CC1 (stereo unspecified) | 0.5% | / | / | -9.6% | /
O=C(c1ccco1)N1CCN(CC(O)COc2ccc(Br)cc2)CC1 (stereo unspecified) | 7.8% | 90.9% | -9.8% | -2.0% | 44.7µM*
Clc1ccc(C2=Nn3c(nnc3-c3cccs3)SC2)cc1 | -7.2% | -17.1% | -0.7% | 18.1% | 79.4µM*
O=C(NCc1ccccc1)c1cnc2sc(N3CCCC3)nn2c1=O | / | / | 2.2% | / | 5.1%
Cc1ccc(NC(=O)c2cnn(-c3ccc(C)c(C)c3)c2C2CCN(C(=O)OC(C)(C)C)CC2)c(C)c1 | / | / | 13.3% | / | -0.7%
CCC(=O)Nc1cc(C)c(O)c(-c2nc3ncccc3o2)c1 | / | / | 3.4% | / | 9.4%
c1ccc2c(c1)CC(CN1CCNCC1)O2 (stereo unspecified) | -15.4% | -8.1% | ? | 2.7% | 14.1µM*
CN(C)c1ccc(C(c2nnnn2CCOC(=O)Nc2ccc(Cl)cc2)N2CCOCC2)cc1 (stereo unspecified) | 0.6% | 173.0% | 5.6% | ? | 25.1µM*
O=C(CSc1nc2c([nH]c3ccccc32)c(=O)n1-c1ccc(F)cc1)NCC1CCCO1 (stereo unspecified) | / | / | 2.0% | / | 1.3%
Cc1c(Cl)cccc1NC(=O)Cn1c(CCC(=O)O)ccc1-c1cccs1 | / | / | -8.4% | / | -26.4%
SMILES | RE007 growth inh | AmpC inh no detg | AmpC detergent | AMA1-RON2 inh | Sm TGR inh
CCOc1ccc(C(=O)N2CCn3c2nc2ccccc23)cc1 | 0.8% | -13.0% | 1.6% | 5.6% | 44.7µM*
COc1cccc(CN(C(=O)/C=C/c2ccco2)C2CCS(=O)(=O)C2)c1 (stereo unspecified) | 3.9% | 80.6% | 1.3% | 0.4% | 7.94µM*
CCCCOc1ccc(C(O)(CCN2CCOCC2)c2ccccc2)cc1 (stereo unspecified) | -5.2% | 155.8% | 0.8% | -6.7% | 14.1µM*
Cc1ccccc1OCc1ccc(-c2nc(C#N)c(N3CCN(c4ccccc4)CC3)o2)o1 | / | / | -0.3% | / | -2.2%
O=C(OC1CCOC1=O)c1ccc(CO)cc1 (stereo unspecified) | 3.4% | -13.3% | -9.6% | 3.4% | 7.7%
CCc1ccc(N2C(=O)CC(N3CCN(c4ccccn4)CC3)C2=O)cc1 (stereo unspecified) | ? | 84.3% | 5.3% | -0.9% | 22.4µM*
COc1ccc(C(=O)Nc2nnc(S(=O)(=O)N(C)c3ccc(C)cc3)s2)cc1 | / | / | -1.7% | / | -6.7%
O=C(NCC(c1cccnc1)N1CCc2ccccc2C1)c1ccc(F)c(F)c1 (stereo unspecified) | / | / | 12.2% | / | -0.3%
Cc1ccc(-c2ccc(CCC(=O)O)n2-c2ccc(C)c(Cl)c2)cc1 | / | / | 7.9% | / | 17.8µM*
COC(=O)c1cc2occc2n1Cc1nc(-c2ccccc2)oc1C | / | / | 7.2% | / | 0.6%
C/C=C(/C)C(=O)Nc1cccc(C2=NOC3(C2)C[C@H](C(N)=O)N(C(=O)Cc2ccc([N+](=O)[O-])cc2)C3)c1 (stereo partly specified) | -6.8% | 105.6% | 1.5% | -7.7% | 1.6%
CCOc1ccc(C(=O)CN2CCN(S(=O)(=O)c3ccc(F)cc3)CC2)cc1 | -21.2% | 0.7% | 0.6% | -5.6% | 25.1µM*
COc1ccc(-c2c3c(=O)n(C)c(=O)n(C)c3c3n2-c2ccccc2NC3c2ccc(OC)cc2)cc1 (stereo unspecified) | / | / | 27.4% | / | -0.5%
Cc1cccc(-c2nc(Cn3c(SCc4cc(C)ccc4C)nc4ccncc43)c(C)o2)c1 | / | / | 23.1% | / | 79.4µM*
CCCOC1(NC(=O)c2ccccc2)C(C)=CC(=O)C=C1C | 5.3% | -5.5% | ? | 7.3% | 22.4µM*
O=C(O)COCC(=O)N1CCCN(c2ccc(C(F)(F)F)cn2)CC1 | 6.3% | -8.4% | -20.9% | -11.7% | 39.8µM*
COC(=O)C1=C(C)N(Cc2ccccc2)C(=O)/C1=C\c1ccco1 | 8.2% | -15.8% | 2.3% | -20.9% | 8.91µM*
CCN(CC)c1nc2cc(OC)ccc2cc1C#N | / | -0.2% | ? | 31.8% | 35.5µM*
COc1ccc(C(=O)CN2CCN(c3ccc(F)cc3)CC2)cc1OC | -22.6% | 81.6% | -1.4% | 22.5% | 35.5µM*
Cn1cnnc1SCC(=O)c1cc2ccccc2oc1=O | -9.6% | -26.0% | -13.2% | 2.4% | 8.91µM*
O=C(NCCCCCCCCNC(=O)c1cccc2ccccc12)c1cccc2ccccc12 | -1.5% | / | / | -2.7% | /
COc1ccc(/C=C2\CCC/C(=C\C=N\N(C)C)C2=O)cc1 | -8.3% | 7.8% | -2.8% | ? | 0.0%
CCN(Cc1ccccc1)c1cc2c(c3c1ccn3C)C1CCC2C1 (stereo unspecified) | -27.2% | / | / | 20µM* | /
Fc1cccc2sc(Nc3nnc(-c4ccco4)o3)nc12 | -24.8% | -12.1% | -0.6% | 58.9% | 39.8µM*
Cc1nn(-c2ccccc2)c2nc(C(Cl)(Cl)Cl)[nH]c(=O)c12 | 17.6% | -37.0% | 0.0% | 12.8% | 12.6µM*
Nc1cccc2c1C(=O)N(C(=O)/C=C/c1cccc(Br)c1)C2=O | ? | -43.2% | -5.0% | 15.0% | 2.51µM*

Source: PubChem BioAssay
